High-throughput results from PubChem.
IL-1B inflam inh = qHTS for Inhibitors of Inflammasome Signaling: IL-1-beta AlphaLISA Primary Screen; THP-1 LPS/ATP IL-1B secretion, AlphaLISA, 16 h; stronger effect = lower value; activity change, % at 57.5 µM; 4.7% of 360,000 active; AID 743279, 2014; in the data active means activity change below about -50%; inconclusive means mostly about -30% to -49%
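THP-1 cells pretreated 1 hr with compounds (up to 57.5 uM final), then stimulated with LPS (250 ng/mL final) plus ATP (1.25 mM final); secreted IL-1B measured by AlphaLISA after 16 hr, decreased signal indicating inhibition.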
DT40 TDP1 no CPT = qHTS for Inhibitors of human tyrosyl-DNA phosphodiesterase 1 (TDP1): qHTS in cells in absence of CPT; 15% of 420,000 active; Potency, µM (highest dose often 46.2 µM), inactives show at the top dose activity change, negative = growth inhibition, hits mostly inhibitors; DT40 Tdp1-/- hTDP1 cells, no CPT, ATP luminescence, 48 h; further: potency means the concentration at half of the fitted maximal effect; nearly all actives have a fitted effect of over 55% in size
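Luminescent ATP content (CellTiter-Glo) served as the growth readout. Knockout chicken DT40 cells expressing human TDP1 were exposed to compounds without camptothecin for a minimum 48 hr at 37 °C.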
HT1080 IDH1KD tx = qHTS for induction of synthetic lethality in tumor cells producing 2HG: qHTS for the HT-1080-IDH1KD cell line; 2% of 360,000 active; HT-1080 IDH1 knockdown viability, ATP luminescence, 48 h; Potency, µM (doses to about 46.1 µM), inactives show top-dose activity, negative = toxicity, usual class: cytotoxic;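 further: potency means the concentration at half of the fitted maximal effect; 0% = DMSO wells and -100% = cell-free medium wells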
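Luminescent ATP read-out (CellTiter-Glo, 10 min at room temperature) after 48 h compound exposure at 37 °C gave viability of IDH1-knockdown HT-1080 cells. Activity was normalised to DMSO and cell-free wells, then fitted as concentration-response curves.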
TDP1 cell CPT = qHTS for Inhibitors of human tyrosyl-DNA phosphodiesterase 1 (TDP1): qHTS in cells in presence of CPT | chicken DT40 Tdp1-/-;hTDP1 cells + 20 nM CPT, ATP luminescence, 48 h | Potency, µM (titrated, usually from 46.2 µM), without a hit: at the highest dose activity change, negative = growth inhibition, usual class: inhibitors | 12% of 420,000 active; further: potency means the concentration at half of the fitted maximal effect; nearly all actives have a fitted effect of over 55% in size
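Chicken DT40 Tdp1-/- cells complemented with human TDP1, 400 cells/well, exposed to compounds plus 20 nM camptothecin for at least 48 h at 37 C; viability read as ATP content by CellTiter-Glo luminescence.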
ELG1 repair inh = qHTS screen for small molecules that inhibit ELG1-dependent DNA repair in human embryonic kidney (HEK293T) cells expressing luciferase-tagged ELG1; HEK293T ELG1-luciferase reporter, luminescence, 16 h; DNA damage induced by 5-fluorouridine; Potency, µM (series often up to 46.1 µM), inactives show top-dose activity change, negative = inhibition, hits mostly inhibitors; 2.3% of 330,000 active; further: potency means the concentration at half of the fitted maximal effect; nearly all actives have a fitted effect of over 55% in size
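Quantitative HTS, concentration-response format. 2,000 cells/well co-treated with 5-fluorouridine and compound, 16 hr in 5% CO2 at 37 °C; ONE-Glo luminescence read after 30 min.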
HT1080-NT tox = qHTS for induction of synthetic lethality in tumor cells producing 2HG: qHTS for the HT-1080-NT fibrosarcoma cell line. HT-1080-NT fibrosarcoma viability, CellTiter-Glo ATP luminescence, 48 h. Potency, µM (top dose mostly 46.1 µM), for inactives: at the top dose activity, negative = less viability, hits mostly cytotoxic. 1.6% of 360,000 active. AID 686970, 2013;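 further: NT is the 2HG producing partner of a matched IDH1 knockdown line; potency means the concentration at half of the fitted maximal effect; 0% = DMSO-treated cells and -100% = media-only wells without cells; nearly all actives have a fitted effect of over 55% in size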
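A 48-hour cytotoxicity screen used HT-1080-NT cells plated 2 hours before compound delivery. ATP-based CellTiter-Glo luminescence measured viability, normalized to DMSO and no-cell controls.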
Numbers without * were called inactive; [ ] = another dose, or the depositor's remark. A selection: hits, their analogues and other compounds. The true share with any hit is near 19%. Unless noted, the call rests on the fitted dose curve; in most records, active means well fitted curve in the direction sought with a large enough effect; inconclusive means small, poorly fitted or top-dose-only effect, or another doubt; inactive means no such curve, though single readings can be large; an effect the other way counts as inactive or inconclusive. Unless noted, on the % scale 0 is the no-effect control and ±100 the full control effect.

What do the screens show for `O=C(Nc1cccc2c1CCCC2)c1ccccc1Cl`?
IL-1B inflam inh: -1; DT40 TDP1 no CPT: -8%; HT1080 IDH1KD tx: 19%; TDP1 cell CPT: 7%; ELG1 repair inh: -17%; HT1080-NT tox: 28%

How did Cc1cc(/C(N)=N/OC(=O)Nc2ccc(Cl)cc2)no1 do in these assays?
IL-1B inflam inh: -5; DT40 TDP1 no CPT: -1%; HT1080 IDH1KD tx: 1%; TDP1 cell CPT: 5%; ELG1 repair inh: inconclusive; HT1080-NT tox: 1%

How did CCN(CC(=O)NC(=O)NCc1ccccc1)Cc1ccccc1 do in these assays?
IL-1B inflam inh: -9; DT40 TDP1 no CPT: -10%; HT1080 IDH1KD tx: -5%; TDP1 cell CPT: -27%; ELG1 repair inh: -18%; HT1080-NT tox: -10%

How did COc1ccccc1NC(=O)Nc1ccc(-n2ccc(C(F)(F)F)n2)cc1 do in these assays?
IL-1B inflam inh: -71*; DT40 TDP1 no CPT: 26µM*; HT1080 IDH1KD tx: -23%; TDP1 cell CPT: inconclusive; ELG1 repair inh: inconclusive; HT1080-NT tox: -27%

How did COc1ccc(Oc2ncc3ncc(=O)n(CCC#N)c3n2)cc1 do in these assays?
DT40 TDP1 no CPT: inconclusive; TDP1 cell CPT: 13%

How did CCOC(=O)C1=C(c2ccccc2)NC(=O)N(C(C)=O)C1c1cccc([N+](=O)[O-])c1 (configuration not stated) do in these assays?
IL-1B inflam inh: 0; DT40 TDP1 no CPT: -5%; HT1080 IDH1KD tx: -7%; TDP1 cell CPT: -16%; ELG1 repair inh: -9%; HT1080-NT tox: -4%

What do the screens show for `O=C(c1cnn(C(=O)COc2ccc(Cl)cc2)c1)c1ccccc1O`?
IL-1B inflam inh: 4; DT40 TDP1 no CPT: inconclusive; HT1080 IDH1KD tx: 4%; TDP1 cell CPT: -10%; ELG1 repair inh: inconclusive; HT1080-NT tox: -2%

How did O=C(NCc1ccccc1)c1cc(C2COCCN2S(=O)(=O)c2cccs2)on1 (configuration not stated) do in these assays?
IL-1B inflam inh: 10; DT40 TDP1 no CPT: -10%; HT1080 IDH1KD tx: 8%; TDP1 cell CPT: -1%; HT1080-NT tox: 18%

How did CCOc1ccc(C(=O)Nc2ccc3c(c2)OCCO3)cc1[N+](=O)[O-] do in these assays?
IL-1B inflam inh: -58*; DT40 TDP1 no CPT: -14%; HT1080 IDH1KD tx: 4%; TDP1 cell CPT: 17%; ELG1 repair inh: 6%; HT1080-NT tox: 11%

How did CC(=O)NC(c1cccs1)c1cc(Cl)c2ccccc2c1O (configuration not stated) do in these assays?
ELG1 repair inh: 22%

How did CN1CCCC1CCNc1ccc2c(=O)c3ccccc3oc2c1 (configuration not stated) do in these assays?
IL-1B inflam inh: -83*; DT40 TDP1 no CPT: 18µM*; HT1080 IDH1KD tx: -3%; TDP1 cell CPT: inconclusive; ELG1 repair inh: inconclusive; HT1080-NT tox: -9%

How did CCOC(=O)c1c(C)[nH]c(C)c1S(=O)(=O)NCC(=O)N1CCN(c2ccccc2OC)CC1 do in these assays?
DT40 TDP1 no CPT: -19%; TDP1 cell CPT: inconclusive

What do the screens show for `C=C(C)CN(CC)c1nc(N)c2c(N)nc3c(c2c1C#N)CC(=O)N3C12CC3CC(CC(C3)C1)C2`?
IL-1B inflam inh: -60*; DT40 TDP1 no CPT: 3.3µM*; HT1080 IDH1KD tx: -19%; TDP1 cell CPT: 3.3µM*; ELG1 repair inh: inconclusive; HT1080-NT tox: -29%

Results for CN(C)c1ccc(CNC(=O)C2(C)Cc3c(-c4cccc(C(F)(F)F)c4)ccnc3O2)cc1 (configuration not stated) ?
IL-1B inflam inh: 24; DT40 TDP1 no CPT: inconclusive; HT1080 IDH1KD tx: 18µM*; TDP1 cell CPT: 16µM*; HT1080-NT tox: inconclusive

What do the screens show for `COc1ccc2cc(S(=O)(=O)N3CCCCC3)ccc2c1S(=O)(=O)N1CCCCC1`?
IL-1B inflam inh: -14; DT40 TDP1 no CPT: inconclusive; HT1080 IDH1KD tx: -1%; TDP1 cell CPT: 21µM*; ELG1 repair inh: inconclusive; HT1080-NT tox: -1%

Results for CCc1ccc(C2c3c(oc4ccc(C)cc4c3=O)C(=O)N2c2nc(C)c(C)s2)cc1 (configuration not stated) ?
DT40 TDP1 no CPT: -17%; TDP1 cell CPT: -21%

Results for Cc1ccc(Sc2ccc(N3CCC(C(=O)Nc4ccc(C)c(F)c4)CC3)nn2)cc1 ?
DT40 TDP1 no CPT: inconclusive; TDP1 cell CPT: -9%

Results for COc1ccc(CNC(=O)Cn2cnc3c(NCc4ccccc4)ncnc32)cc1 ?
IL-1B inflam inh: 65; DT40 TDP1 no CPT: 5.8µM*; HT1080 IDH1KD tx: 16µM*; TDP1 cell CPT: 10µM*; ELG1 repair inh: -19%; HT1080-NT tox: 15µM*

What do the screens show for `COc1ccccc1N1CCN(C(=O)c2ccc3nc(-c4ccco4)c(-c4ccco4)nc3c2)CC1`?
IL-1B inflam inh: inconclusive; DT40 TDP1 no CPT: 21µM*; HT1080 IDH1KD tx: inconclusive; TDP1 cell CPT: inconclusive; ELG1 repair inh: 7.3µM*; HT1080-NT tox: inconclusive

Results for O=C(NCCc1ccccn1)C1CC12CCN(C(=O)c1cccc(C(F)(F)F)c1)CC2 (configuration not stated) ?
DT40 TDP1 no CPT: -19%; TDP1 cell CPT: -4%[9.04 µM]

What do the screens show for `CCN(CC)S(=O)(=O)c1ccc(Cl)c(C(=O)Nc2cc(C)nn2-c2ccccc2)c1`?
IL-1B inflam inh: -18; DT40 TDP1 no CPT: inconclusive; HT1080 IDH1KD tx: -11%; TDP1 cell CPT: 18µM*; ELG1 repair inh: inconclusive; HT1080-NT tox: -4%

Results for Cc1nc2ncnn2c(C)c1CCC(=O)NCc1ccccc1Cl ?
DT40 TDP1 no CPT: 0%; TDP1 cell CPT: 19%

Results for COc1ccc(CCNc2ccc(C(CC(N)=O)NC(=O)c3cc(OC)ccc3OC)cc2[N+](=O)[O-])cc1 (configuration not stated) ?
IL-1B inflam inh: -19; DT40 TDP1 no CPT: inconclusive; HT1080 IDH1KD tx: -1%; TDP1 cell CPT: 26µM*; ELG1 repair inh: -1%; HT1080-NT tox: -2%
